From the supplement of paper PMC10498489
Screen size: about 2,300 compounds; about 330 (14%) showed activity. These entries were drawn from the full list. Unmarked numbers belong to inactive results.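 The calls were made as follows: active = median modified Z-score above 1.96; inactive = 1.96 or below.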

System: HepG2 Srxn1-GFP reporter cells (+30 nM CDDO-Me)
Assay: Srxn1-GFP intensity median modified Z-score relative to plate median; higher = stronger NRF2 / oxidative stress reporter activation, active = hit call of the paper
Conditions: 10 µM; exposure time: 24h
Method in brief: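 HepG2 Srxn1-GFP BAC reporter cells (20,000 per well, 96-well plates) were co-exposed to an NRF2 activator at 30 nM and compound at 10 μM (≤0.1% DMSO) for 24 h in three replicate plates. After formaldehyde fixation and Hoechst staining, confocal images were analysed per cell for cytoplasmic GFP, excluding images with under 100 cells. The value is the median over replicates of the per-plate modified Z-score of GFP intensity. Scaling used 1.4826 × median absolute deviation.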

Point of comparison: `COC1(C)CCC2OC2(C)CCC2C1CC2(C)C` (stereo unspecified) [euspeclibcmpd2008], “Srxn1-GFP intensity median modified Z-score” value -0.165. Against it:
- CC1(C)O[C@@H]2CC3C4CC(F)=C5CC(=O)C=C[C@]5(C)[C@@]4(F)[C@@H](O)C[C@]3(C)[C@]2(C(=O)CO)O1 (stereo partly specified) [euspeclibcmpd129] — higher, 0.0501
- CCC(C)C1NC(=O)C(CCNCS(=O)(=O)O)NC(=O)C(NC(=O)C(CCNCS(=O)(=O)O)NC(=O)C(NC(=O)C(CCNCS(=O)(=O)O)NC(=O)CCCCC(C)C)C(C)O)CCNC(=O)C(C(C)O)NC(=O)C(CCNCS(=O)(=O)O)NC(=O)C(CCNCS(=O)(=O)O)NC(=O)C(C(C)CC)NC1=O (stereo unspecified) [euspeclibcmpd2131] — higher, 0.0847
- CCC(C)n1nccc1NC(=O)C(C)N1CCSCC1 (stereo unspecified) — higher, 0.365
- CC1(C)[C@@H]2CC[C@]1(C)C(=O)C2 [euspeclibcmpd42] — higher, -0.12
- O=C(O)c1cc(O)c2c(O)c3c(OC4OC(CO)C(O)C(O)C4O)cccc3c(-c3c4cc(C(=O)O)cc(O)c4c(O)c4c(OC5OC(CO)C(O)C(O)C5O)cccc34)c2c1 (stereo unspecified) [euspeclibcmpd1934] — lower, -0.281
- Cn1nnnc1SC=C1CSC2C(NC(=O)C(O)c3ccccc3)C(=O)N2C1C(=O)O (stereo unspecified) [euspeclibcmpd2229] — higher, -0.103
- O=C(Nc1ccccc1Cl)C1=NN(C2CCS(=O)(=O)C2)C(=O)CC1 (stereo unspecified) — higher, 1.26
- COc1cc(OC)c2c(=O)c(-c3ccccc3)c(C)oc2c1OC [euspeclibcmpd2303] — higher, 1.35
- O=C(O)Cc1ccccc1Nc1c(Cl)cccc1Cl [euspeclibcmpd2396] — higher, 0.438
- N=c1[nH]c(N2CCCCC2)cc(N)[n+]1[O-] [euspeclibcmpd792] — lower, -0.234
- CC1(C)O[C@@H]2CC3C4CC(F)=C5CC(=O)C=CC5(C)C4C(O)CC3(C)[C@]2(C(=O)CO)O1 (stereo partly specified) [euspeclibcmpd414] — higher, 0.0846
- O=C1CCC(N2C(=O)c3ccccc3C2=O)C(=O)N1 (stereo unspecified) [euspeclibcmpd588] — lower, -0.192
- NC(=O)Nc1[nH]c(=O)[nH]c1O [euspeclibcmpd347] — lower, -0.31
- CC(=O)OC=C1CSC2C(NC(=O)CSc3ccncc3)C(=O)N2C1C(=O)O (stereo unspecified) [euspeclibcmpd2110] — higher, 0.0966
- OCCc1ccccc1 [euspeclibcmpd771] — lower, -0.962
- CC(=O)NC1C(O)OC(CO)C(O)C1O (stereo unspecified) [euspeclibcmpd1995] — lower, -0.204
- Cc1c(N=c2[nH]cccc2C(=O)O)cccc1C(F)(F)F [euspeclibcmpd1313] — higher, 0.328
- Cc1cnc(C(=O)O)c[n+]1[O-] [euspeclibcmpd1196] — lower, -0.419
- CN[C@@H]1[C@H](OC2[C@H](O[C@H]3[C@H](O)[C@@H](O)[C@H](N=C(N)N)[C@@H](O)[C@@H]3N=C(N)N)O[C@@H](C)[C@]2(O)C=O)O[C@@H](CO)[C@H](O)[C@H]1O (stereo partly specified) [euspeclibcmpd270] — lower, -0.445
- C=C(C)[C@H]1C=CC(C(=O)O)CC1 (stereo partly specified) [euspeclibcmpd1451] — lower, -0.188
- Cc1ccc(C(=O)Oc2cccc3cccnc23)cc1 — higher, 0.989
- O=C(Oc1cccc2cccnc12)c1ccccc1Cl — higher, 1.65
- CC/C=C\C/C=C\C/C=C\C/C=C\C/C=C\CCCC(=O)OCC [euspeclibcmpd997] — higher, 0.696
- C[C@H]1[C@H]2CCC3C4CC=C5C[C@@H](N(C)C)CC[C@]5(C)C4CC[C@@]32CN1C (stereo partly specified) [euspeclibcmpd1801] — lower, -0.317
- CCC(/C=C/[C@@H](C)[C@H]1CCC2C3CC=C4C[C@@H](O)CC[C@]4(C)C3CC[C@@]21C)C(C)C (stereo partly specified) [euspeclibcmpd1549] — higher, -0.0971
- CC(C)CCCC(C)[C@H]1CCC2C3CC=C4C[C@@H](O)CC[C@]4(C)C3CC[C@@]21C (stereo partly specified) [euspeclibcmpd354] — higher, 0.396
- CC(C)CCCC(C)C1CCC2C3=CCC4CC(O)CCC4(C)C3CCC21C (stereo unspecified) [euspeclibcmpd1991] — higher, -0.131
- CC(=O)OC1CCC2(C)C(=CC=C3C2CCC2(C)C3CCC2C(C)/C=C/C(C)C(C)C)C1(C)C (stereo unspecified) [euspeclibcmpd1343] — higher, 1.93
- CC(=O)Nc1ccc(S(=O)(=O)N=c2o[nH]c(C)c2C)cc1 [euspeclibcmpd798] — lower, -0.176
- CC(=O)N[C@H]1[C@H]([C@H](O)[C@H](O)CO)O[C@](O)(C(=O)O)C[C@@H]1O [euspeclibcmpd2223] — higher, -0.0326
- CC(C)C(N)C(=O)OCC(CO)OCn1cnc2c(=O)[nH]c(=N)[nH]c21 (stereo unspecified) [euspeclibcmpd624] — higher, -0.125
- C[C@H]1CC2C3CC=C4CC(=O)C=C[C@]4(C)[C@@]3(F)[C@@H](O)C[C@]2(C)[C@@]1(O)C(=O)COP(=O)(O)O (stereo partly specified) [euspeclibcmpd2288] — lower, -0.294
- CNCc1ccccc1 [euspeclibcmpd1631] — lower, -0.463
- CC(CN(C)C)CN1c2ccccc2Sc2ccccc21 (stereo unspecified) [euspeclibcmpd308] — lower, -0.246
- CCC(=O)OCC(=O)C1(OC(=O)CC)C(C)CC2C3CC=C4CC(=O)C=CC4(C)C3(Cl)C(O)CC21C (stereo unspecified) [euspeclibcmpd31] — lower, -0.85
- CCC(=O)O[C@]1(C(=O)CCl)[C@@H](C)CC2C3CC=C4CC(=O)C=C[C@]4(C)[C@@]3(F)[C@@H](O)C[C@@]21C (stereo partly specified) [euspeclibcmpd633] — higher, 0.492
- NC[C@@H]1CC[C@@H](N)[C@@H](O[C@H]2[C@H](O)[C@@H](O[C@H]3O[C@H](CO)[C@@H](O)[C@H](N)[C@H]3O)[C@H](N)C[C@@H]2N)O1 [euspeclibcmpd1045] — higher, -0.0322
- CCOc1ccc(C(=O)c2cc(O)c(OC)c(OC)c2O)cc1 [euspeclibcmpd2089] — lower, -0.551
- CCCCCCCCCCCCCCC(C(=O)OC)C(O)(CC(=O)OC)C(=O)OC (stereo unspecified) [euspeclibcmpd2214] — lower, -0.435
- CCCCCCCCCCCCC(C(=O)O)C(C)C(=O)O (stereo unspecified) [euspeclibcmpd1524] — higher, 0.456
- OC[C@H]1O[C@H](OC[C@H]2O[C@@H](O)[C@H](O)[C@@H](O)[C@@H]2O)[C@H](O)[C@@H](O)[C@H]1O [euspeclibcmpd1651] — higher, -0.055
- Cn1c(=O)c2nc[nH]c2n(C)c1=O [euspeclibcmpd290] — higher, -0.062
- CC(C)Cn1c(=O)n(C)c(=O)c2nc[nH]c21 [euspeclibcmpd2061] — higher, 0.0284
- CC(O)Cn1cnc2c1c(=O)n(C)c(=O)n2C (stereo unspecified) [euspeclibcmpd1230] — higher, 0.0469
- COc1ccc(Cc2c[nH]c(=N)[nH]c2=N)cc1OC [euspeclibcmpd456] — higher, -0.0911
- COc1ccc([C@@H]2CC(=O)c3c(O)cc(O)cc3O2)cc1O [euspeclibcmpd1483] — higher, 0.0163
- COc1ccc(-c2cc(=O)c3c(O)cc(OC)c(OC)c3o2)c(OC)c1 [euspeclibcmpd1657] — higher, 0.259
- COc1ccc(/C=C2/COc3ccc(Br)cc3C2=O)cc1O — higher, 1.17
- COc1cc2c(cc1OC)-c1c(oc3cc(O)cc(O)c3c1=O)CO2 [euspeclibcmpd2244] — higher, -0.157
- COC(=O)/C=C/C(C)=C/C=C/C(C)=C/C=C/C=C(C)/C=C/C=C(C)/C=C/C(=O)O [euspeclibcmpd2376] — lower, -0.19
- COC(=O)/C=C/c1cc(OC)c(OC)c(OC)c1 [euspeclibcmpd2136] — higher, 0.7
- COCCN(Cc1ccccn1)C(=O)C1CCN(C)C(=O)C1 (stereo unspecified) — higher, 0.317
- CC1(C)SC2C(NC(=O)[C@@H](NC(=O)N3CCNC3=O)c3ccccc3)C(=O)N2C1C(=O)O (stereo partly specified) [euspeclibcmpd2116] — lower, -0.415

In the case of `CC1CCC2[C@@]3(C)C=CC(=O)C(C)(C)C3CC3OC(=O)C(=O)C1[C@]32C` (stereo partly specified) [euspeclibcmpd1535], the “Srxn1-GFP intensity median modified Z-score” value is reported as 9.38 (active).
In the case of `S=C1SCN(Cc2ccccc2)CN1Cc1ccccc1` [euspeclibcmpd1200], the “Srxn1-GFP intensity median modified Z-score” value is reported as 10 (active).
In the case of `O=C(Oc1cccc2cccnc12)c1ccccc1` [euspeclibcmpd773], the “Srxn1-GFP intensity median modified Z-score” value is reported as 12.8 (active).
In the case of `CC(C)C(C)/C=C/C(C)C1CCC2C3=CC=C4CC(O)CCC4(C)C3CCC21C` (stereo unspecified) [euspeclibcmpd1597], the “Srxn1-GFP intensity median modified Z-score” value is reported as 5.02 (active).
In the case of `C=C1CC[C@H](O)C/C1=C/C=C1\CCCC2(C)C1CCC2C(C)CCCC(C)C` (stereo partly specified) [euspeclibcmpd353], the “Srxn1-GFP intensity median modified Z-score” value is reported as 2.95 (active).
With `C=C1CC[C@H](O)C/C1=C/C=C1\CCC[C@]2(C)C([C@H](C)/C=C/[C@H](C)C(C)C)CC[C@@H]12` (stereo partly specified) [euspeclibcmpd112] the “Srxn1-GFP intensity median modified Z-score” value was 2.55 (active).
For `C[C@@H]1CC2C3CC=C4CC(=O)C=C[C@]4(C)[C@@]3(Cl)[C@@H](O)C[C@]2(C)[C@@]1(OC(=O)c1ccco1)C(=O)CCl` (stereo partly specified) [euspeclibcmpd756], the “Srxn1-GFP intensity median modified Z-score” value was 2.37 (active).
`CCCCCCCCCCCCCCCCC(C(=O)O)C(O)(CC(=O)O)C(=O)O` (stereo unspecified) [euspeclibcmpd1735] was tested, and the “Srxn1-GFP intensity median modified Z-score” value was 3.83 (active).
`CC(C)Cn1c(=O)n(C)c(=O)c2nc[nH]c21` [euspeclibcmpd1808] was tested, and the “Srxn1-GFP intensity median modified Z-score” value was 11.6 (active).
In the case of `COc1ccc2c(c1)C(=O)/C(=C\c1ccc(OC)c(O)c1)CO2`, the “Srxn1-GFP intensity median modified Z-score” value is reported as 3.46 (active).
With `COc1ccc2c(c1)OC/C(=C\c1ccc(OC)c(O)c1)C2=O` [euspeclibcmpd1638] the “Srxn1-GFP intensity median modified Z-score” value was 19.3 (active).
In the case of `COC(=O)/C=C/C(=O)OC` [euspeclibcmpd923], the “Srxn1-GFP intensity median modified Z-score” value is reported as 6.34 (active).
